# In the OligoGym collection:
# Biological target: CORIN
# Test: pooled miR-30 sensor sort-seq; sequence = guide strand
# Settings: shRNA
# Note: reference of the scale not given here.
row,Sequence,sensor-assay potency score (higher = more potent)
1,TTATTCAGACTGTTGTTCGGGT,0.501
2,TATTTGTAAGAATAACATCGGA,-0.524
3,TTGAACTTTCATACAATCGTGA,0.765
4,ATTTGTAAGAATAACATCGGAC,-0.147
5,TTGATTGTCTGAATTTTCCTCT,0.641
6,TTGATATACATCCAGAATGGGG,-1.35
7,ATGATCTTGATATACATCCAGA,-1.55
8,TAAAATTGCAGGTAGTATCTAT,0.492
9,TTGAGTATGTAGCTACAACTGT,-0.57

# Biological target: CORO2B
# Test: as above
# Settings: shRNA
row,Sequence,sensor-assay potency score (higher = more potent)
1,TTGTCGTGCACATTCTTGGTGA,-0.294
2,TTCTTGTCCTTGCACGTGGTGG,-1.22
3,TTGTAGTCGTAGCCAGCGCTGA,-0.89
4,TTTTCTAATAAATCTATTCCGT,-0.324
5,TTTCTAATAAATCTATTCCGTT,-1.03
6,TAGACATTCCGGAACTTGGAGC,-1.06
7,TTGTAGAAGCGGAACACCTCGC,-0.204
8,TATTTCAATTCTATCCTTGGGA,0.222
9,TAGAAGCGGAACACCTCGCAGG,-0.524
10,TAATGCATCTAGTAGATCCTAG,0.537
11,TTCTAATAAATCTATTCCGTTG,-0.9
12,ATCTGTCTTGTGTTCCACCTGG,-0.685

# Biological target: COX10
# Test: as above
# Settings: shRNA
row,Sequence,sensor-assay potency score (higher = more potent)
1,TTTCTGCTTTGGCTTGACCTGA,-0.722
2,TTGTTTAACTCTCCCACCCCGA,-0.416
3,TTTAGAAGGAACTGCTTCCAAC,-0.611
4,TTTGAGGAAGCTAAAGTGCTGA,0.14
5,TGATTTTGGATAGTCGAGCCAA,-0.198
6,TATTGAGTCTTCAATTACTGAG,-0.782
7,TTGTATTCACTGACTGAGCTGA,-0.0577
8,TGCAGTGGTACTTACAACCAGA,-1.05
9,ATAATCTTGTTCTAAACCCAGC,-0.854
10,TAACCGTATTTGGTAACCGAGA,-1.58
11,TACACTTGCAGCTTCATCTCTT,1.01
12,TTTCTGGACAAAGATAGGCTGG,-0.448
13,TACCACAACATGCTCGCCTGGC,-0.0841
14,TTCAGTGGTGTGTAGCAGCAGG,-0.511
15,TTCTTTGTCCTATTCATGTTTG,-0.705
16,TTTTAGAAGGAACTGCTTCCAA,-0.134
17,TATTGTTAGAAGGACTATGGTT,-0.28
18,TTATCTACCTACAATCCCTTTA,-0.2
19,TCTAGTTCTATCAATTCCTTTT,-0.971
